Experimental data from PubChem BioAssay AID588689 (Southern Research Specialized Biocontainment Screening …, 2011).
In all, about 340,000 compounds went through this assay and about 1,000 (0.29%) were called active. Cut-off read from the data, not from the text of the source: inconclusive = inhibition above about 29% without an active follow-up result; inactive = below that. Only a sample is shown. Entries with a potency or affinity are not part of this list.

Target: Genome polyprotein (Dengue virus type 2 (strain 16681-PDK53)) (UniProt P29991)
Experiment: flavivirus cap methylation enzyme inhibition – biochemical, confirmation dose response, primary screen (AID 588689)
Conditions: Dengue-2 NS5 methyltransferase capping enzyme assay, at 25 µM, stronger effect = higher value
[1] = measured here: pilot screen replicate inhibition

Sequence of Genome polyprotein (Dengue virus type 2 (strain 16681-PDK53)) (P29991 whole entry, looked up): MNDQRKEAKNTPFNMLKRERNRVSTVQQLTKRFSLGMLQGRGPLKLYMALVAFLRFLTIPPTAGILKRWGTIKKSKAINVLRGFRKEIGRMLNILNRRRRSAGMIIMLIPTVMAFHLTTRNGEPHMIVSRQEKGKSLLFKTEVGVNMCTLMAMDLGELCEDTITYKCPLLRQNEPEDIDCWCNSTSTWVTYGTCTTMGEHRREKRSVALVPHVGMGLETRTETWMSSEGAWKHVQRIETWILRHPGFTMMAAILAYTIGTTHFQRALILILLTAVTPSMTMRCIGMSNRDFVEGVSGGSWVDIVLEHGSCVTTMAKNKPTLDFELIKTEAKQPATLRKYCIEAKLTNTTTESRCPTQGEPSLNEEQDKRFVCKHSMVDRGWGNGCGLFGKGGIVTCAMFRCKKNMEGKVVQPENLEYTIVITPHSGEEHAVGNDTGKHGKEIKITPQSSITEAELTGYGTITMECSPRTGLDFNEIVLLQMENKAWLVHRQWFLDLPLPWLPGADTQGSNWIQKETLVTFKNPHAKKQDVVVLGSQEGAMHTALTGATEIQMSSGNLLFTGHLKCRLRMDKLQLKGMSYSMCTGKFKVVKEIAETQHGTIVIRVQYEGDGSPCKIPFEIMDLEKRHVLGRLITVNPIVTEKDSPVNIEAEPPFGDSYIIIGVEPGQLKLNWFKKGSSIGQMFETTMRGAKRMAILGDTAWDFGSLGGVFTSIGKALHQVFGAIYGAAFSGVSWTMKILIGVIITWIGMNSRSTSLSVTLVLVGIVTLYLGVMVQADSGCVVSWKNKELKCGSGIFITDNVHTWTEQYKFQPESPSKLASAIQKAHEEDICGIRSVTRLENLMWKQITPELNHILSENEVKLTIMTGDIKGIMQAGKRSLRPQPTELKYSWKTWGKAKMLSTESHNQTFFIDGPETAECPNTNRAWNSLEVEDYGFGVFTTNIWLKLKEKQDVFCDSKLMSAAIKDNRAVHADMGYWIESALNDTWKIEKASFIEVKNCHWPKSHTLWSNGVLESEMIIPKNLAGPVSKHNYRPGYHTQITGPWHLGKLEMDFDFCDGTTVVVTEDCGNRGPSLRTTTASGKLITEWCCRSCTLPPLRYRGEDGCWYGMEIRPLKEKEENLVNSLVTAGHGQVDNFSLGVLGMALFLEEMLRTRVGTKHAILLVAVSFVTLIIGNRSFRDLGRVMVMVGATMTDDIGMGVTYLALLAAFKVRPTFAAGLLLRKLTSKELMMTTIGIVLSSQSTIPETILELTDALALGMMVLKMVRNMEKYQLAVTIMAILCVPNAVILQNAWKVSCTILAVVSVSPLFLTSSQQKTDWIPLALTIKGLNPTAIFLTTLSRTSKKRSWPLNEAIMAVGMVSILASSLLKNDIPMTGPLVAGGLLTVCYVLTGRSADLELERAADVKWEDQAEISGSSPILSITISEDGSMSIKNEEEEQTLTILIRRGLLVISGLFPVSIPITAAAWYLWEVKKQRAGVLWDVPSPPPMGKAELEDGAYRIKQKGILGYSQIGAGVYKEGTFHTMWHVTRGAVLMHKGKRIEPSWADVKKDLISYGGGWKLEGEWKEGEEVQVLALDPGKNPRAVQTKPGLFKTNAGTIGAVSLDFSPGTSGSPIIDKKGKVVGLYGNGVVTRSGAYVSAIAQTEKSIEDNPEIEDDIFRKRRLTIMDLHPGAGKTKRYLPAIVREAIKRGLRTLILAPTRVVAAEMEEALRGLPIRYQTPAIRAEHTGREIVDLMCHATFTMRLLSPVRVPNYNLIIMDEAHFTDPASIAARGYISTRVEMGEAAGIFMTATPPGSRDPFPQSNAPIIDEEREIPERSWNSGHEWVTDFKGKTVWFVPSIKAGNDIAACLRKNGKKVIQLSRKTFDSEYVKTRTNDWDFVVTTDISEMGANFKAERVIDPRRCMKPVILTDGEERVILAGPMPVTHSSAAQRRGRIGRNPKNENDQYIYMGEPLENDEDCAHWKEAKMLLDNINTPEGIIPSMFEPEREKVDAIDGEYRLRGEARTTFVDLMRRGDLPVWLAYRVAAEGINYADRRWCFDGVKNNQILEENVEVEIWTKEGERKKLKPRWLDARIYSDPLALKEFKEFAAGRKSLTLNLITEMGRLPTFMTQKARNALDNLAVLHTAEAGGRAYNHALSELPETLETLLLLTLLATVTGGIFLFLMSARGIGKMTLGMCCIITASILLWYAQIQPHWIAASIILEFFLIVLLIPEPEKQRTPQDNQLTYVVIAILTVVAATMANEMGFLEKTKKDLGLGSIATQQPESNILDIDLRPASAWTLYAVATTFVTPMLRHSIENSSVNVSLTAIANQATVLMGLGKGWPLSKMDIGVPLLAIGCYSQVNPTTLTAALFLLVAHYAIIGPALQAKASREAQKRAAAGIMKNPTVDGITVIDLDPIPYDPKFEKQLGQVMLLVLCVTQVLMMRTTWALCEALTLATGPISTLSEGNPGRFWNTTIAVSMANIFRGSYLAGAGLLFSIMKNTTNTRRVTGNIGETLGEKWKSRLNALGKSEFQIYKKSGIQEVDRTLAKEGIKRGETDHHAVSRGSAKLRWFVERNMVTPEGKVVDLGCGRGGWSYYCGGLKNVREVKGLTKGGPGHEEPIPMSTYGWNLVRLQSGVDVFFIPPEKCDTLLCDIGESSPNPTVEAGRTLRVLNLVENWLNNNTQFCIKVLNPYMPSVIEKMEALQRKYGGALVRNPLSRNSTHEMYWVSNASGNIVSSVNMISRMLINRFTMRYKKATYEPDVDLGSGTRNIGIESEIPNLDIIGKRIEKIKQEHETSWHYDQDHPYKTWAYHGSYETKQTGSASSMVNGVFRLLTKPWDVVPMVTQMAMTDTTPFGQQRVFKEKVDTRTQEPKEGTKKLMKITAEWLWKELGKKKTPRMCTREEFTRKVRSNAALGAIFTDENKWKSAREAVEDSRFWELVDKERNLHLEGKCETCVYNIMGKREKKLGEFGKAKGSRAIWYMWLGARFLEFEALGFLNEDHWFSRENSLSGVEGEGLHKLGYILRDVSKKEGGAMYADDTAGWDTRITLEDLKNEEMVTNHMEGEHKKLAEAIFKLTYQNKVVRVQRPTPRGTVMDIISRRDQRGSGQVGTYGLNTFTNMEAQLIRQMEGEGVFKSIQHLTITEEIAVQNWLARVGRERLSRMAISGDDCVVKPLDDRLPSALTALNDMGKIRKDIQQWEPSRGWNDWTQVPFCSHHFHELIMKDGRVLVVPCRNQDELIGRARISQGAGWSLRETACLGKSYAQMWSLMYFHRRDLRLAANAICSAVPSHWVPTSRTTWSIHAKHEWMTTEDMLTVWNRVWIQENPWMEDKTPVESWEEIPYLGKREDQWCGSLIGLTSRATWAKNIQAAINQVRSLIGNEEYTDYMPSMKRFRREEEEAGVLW

| SMILES | inhibition | inhibition [1] [%] |
| --- | --- | --- |
| NC(=O)Cn1c(O)c(N=NC(=O)CNC(=O)/C=C/c2ccccc2)c2ccccc21 | 3.88% (inactive) |  |
| CC(C)CC(COCc1cccc(Cl)c1)N1CCN(C(=O)c2cccc(C(F)(F)F)c2)CCC1=O (configuration not stated) | 0.79% (inactive) |  |
| CCOc1ccccc1CN1CCNC(=O)C1CC(=O)NC1CCCCCC1 (configuration not stated) | 7.85% (inactive) |  |
| CC(C)CCn1c(SCC(=O)Nc2ccccc2C(F)(F)F)nc2nccnc2c1=O | -2.66% (inactive) |  |
| CCOC(=O)C1CCN(S(=O)(=O)c2ccc(CNC(=O)c3ccccc3)s2)CC1 | -13.1% (inactive) |  |
| COC(=O)Nc1ccc(S(=O)(=O)N2CCCC(C(=O)N3CC(C)OC(C)C3)C2)cc1 (configuration not stated) | -5.54% (inactive) |  |
| O=C(CSc1nnc2ccc(-c3ccccn3)nn12)Nc1ccc(F)cc1 | 2.75% (inactive) |  |
| C[C@@H]1CN(C(=O)c2cc(COc3cccc(C(F)(F)F)c3)on2)C[C@H](C)O1 | -9.08% (inactive) |  |
| COc1ccccc1C(=O)Nc1ccnn1C1CCN(Cc2cn(C)c3ccccc23)CC1 | -3.88% (inactive) |  |
| C/C(CCC(=O)O)=N/Nc1ccc([N+](=O)[O-])cc1[N+](=O)[O-] | -3.25% (inactive) |  |
| CCC(CC)=NNc1ccc([N+](=O)[O-])cc1[N+](=O)[O-] | -0.89% (inactive) |  |
| Cc1ccc(CN2CCN(CC(=O)NC(C)CCc3ccccc3)C2=O)cc1 (configuration not stated) | -4.17% (inactive) |  |
| CCCc1cc(=O)c2ccc(OCC(C)=O)cc2o1 | -9.24% (inactive) |  |
| CC(C)N(CCNS(=O)(=O)c1ccc(Cl)cc1)C(C)C | 0.97% (inactive) |  |
| COCCC(=O)NNS(=O)(=O)c1ccc(Cl)cc1 | 5.47% (inactive) |  |
| CCOc1ccc(NC(=O)c2ccc(S(=O)(=O)N3CCOCC3)cc2)cc1 | 1.78% (inactive) |  |
| CN1C(=O)C2C3c4ccccc4C(c4ccccc43)[C@@H]2C1=O (some centres not stated) | -1.31% (inactive) |  |
| CC(C(=O)O)N1C(=O)C2C3c4ccccc4C(c4ccccc43)[C@@H]2C1=O (some centres not stated) | -2.61% (inactive) |  |
| CCC(C(=O)O)P(=O)(c1ccc(Cl)cc1)c1ccc(Cl)cc1 (configuration not stated) | -8.59% (inactive) |  |
| CCCCCSc1nncc(=O)[nH]1 | 4.01% (inactive) |  |
| COC1=CC(=O)C(OC)=C(OC)C1=O | 6.99% (inactive) |  |
| COc1ccc(-c2cccc(NC(=O)c3cccs3)c2)nn1 | -3.63% (inactive) |  |
| O=C(CSc1nc2ccccc2s1)Nc1cc(S(=O)(=O)N2CCOCC2)ccc1Cl | -0.74% (inactive) |  |
| O=C1SCC(c2ccc(Cl)cc2Cl)=NN1Cc1nnc(-c2ccccc2)o1 | -1.48% (inactive) |  |

| SMILES | inhibition | inhibition [1] [%] |
| --- | --- | --- |
| O=c1[nH]cnc2c1sc1nc(-c3ccccc3)c3c(c12)CCCC3 | -9.17% (inactive) |  |
| O=C(O)CSc1ncnc2c1sc1nc(-c3ccccc3)c3c(c12)CCC3 | 22.7% (inactive) |  |
| CCN(CC)c1ccc(S(=O)(=O)N2CCOCC2)cc1NC(=O)CSC(=S)N1CCCC1 | -4.86% (inactive) |  |
| COCCN(C(=O)CSc1nnc(-c2cccc(Cl)c2)n1N)c1c(N)n(CC(C)C)c(=O)[nH]c1=O | -1.15% (inactive) |  |
| C/C=N\NC(=O)CNC(=O)CNC(=O)c1ccccc1 | -9.83% (inactive) |  |
| Oc1ccc(Cl)cc1CNC1CCCCC1 | -11.2% (inactive) |  |
| Oc1ccc(CNC2CCCCC2)cc1 | -4.06% (inactive) |  |
| CC(=O)NCCNC(=O)c1oc2ccccc2c1CSc1ncn[nH]1 | 0% (inactive) |  |
| Cc1cc(C)nc(N/N=C/c2ccccc2OCC(=O)O)n1 | 0% (inactive) |  |
| COc1cccc(N=Cc2nc(-c3ccccc3)oc2OC(C)=O)c1 | -7.76% (inactive) |  |
| COc1ccc(N=Cc2nc(-c3ccccc3)oc2OC(C)=O)cc1 | -15.3% (inactive) |  |
| O=C1c2ccccc2C(=O)N1c1ccccc1 | -3.62% (inactive) |  |
| COc1ccc(-c2noc(-c3ccccc3C(=O)NCc3ccco3)n2)cc1OC | -1.61% (inactive) |  |
| CCOC(=O)N1CCN(C(=O)/C=C/c2ccc(OC)c(OC)c2)CC1 | -5.82% (inactive) |  |
| COc1ccccc1/C=C/C=c1\sc2nc(=O)c(Cc3ccccc3)nn2c1=O | -9.19% (inactive) |  |
| CCOc1ccccc1/C=c1\sc2ncnn2c1=O | 3.42% (inactive) |  |
| COc1ccccc1/C=c1\sc2nc(-c3ccco3)nn2c1=O | 20.1% (inactive) |  |
| COc1ccccc1/C=c1\sc2nc(-c3ccccc3OC)nn2c1=O | 5.01% (inactive) | 1.52 |
| Cc1cccc(NS(=O)(=O)c2ccc(NS(=O)(=O)c3cccs3)cc2)c1 | 13.3% (inactive) |  |
| N#C/C=C/N1CCC(Cc2ccccc2)CC1 | -4.96% (inactive) |  |
| N#CCCN(C(=O)COC(=O)Cc1ccc(Br)cc1)c1ccccc1 | -13.2% (inactive) |  |
| CC(C)c1[nH]c(=O)c(C#N)c2c1CSC(C)(C)C2 | -6.61% (inactive) |  |
| COc1ccc(C(CCN2CCOCC2)c2c(O)cc(OC)cc2OC)cc1 (configuration not stated) | -0.7% (inactive) |  |
| OCc1ccccc1CNCc1ccccc1 | -5.52% (inactive) |  |

| SMILES | inhibition | inhibition [1] [%] |
| --- | --- | --- |
| Oc1ccccc1CNCc1ccccc1 | -2.38% (inactive) |  |
| CSc1ncccc1C(=O)OCc1cccc([N+](=O)[O-])c1 | 0% (inactive) |  |
| COc1ccc(NC(=O)N(C)C[C@@H]2OCc3cnnn3CCCC(=O)N([C@H](C)CO)C[C@H]2C)cc1 | 0.55% (inactive) |  |
| Cc1ccc(C(=O)Nc2ccc3cn[nH]c3c2)cc1S(=O)(=O)N1CCOCC1 | -0.88% (inactive) |  |
| O=c1oc2c3c4c(cc2c2c1CCC2)OCCN4CCC3 | 24.7% (inactive) |  |
| CC(C)c1cc(=O)oc2c3c4c(cc12)CCCN4CCC3 | 0% (inactive) |  |
| N/C(=N\OC(=O)CCC1CCCCC1)c1cccc([N+](=O)[O-])c1 | -1.88% (inactive) | 1.82 |
| O=C(CSc1ccccc1)N1CCN(S(=O)(=O)c2ccccc2F)CC1 | 3.25% (inactive) |  |
| C=CCn1c(NC(=O)c2ccc(Br)o2)c(S(=O)(=O)c2ccccc2)c2nc3ccccc3nc21 | -4.19% (inactive) |  |
| CCCCn1c(NC(=O)c2ccco2)c(S(=O)(=O)c2ccc(C)cc2)c2nc3ccccc3nc21 | -64.2% (inactive) |  |
| OCCC1CN(Cc2cnn(-c3ccccc3Cl)c2)CCN1Cc1ccsc1 (configuration not stated) | -2.26% (inactive) |  |
| CC(C)N(C(=O)[C@H]1C[C@H](CC(=O)NCCN2CCOCC2)C(=O)N2CCc3c([nH]c4cc(-c5ccco5)ccc34)[C@]12C)C(C)C | -6.51% (inactive) |  |
| Cc1cccc(C2c3c(n(C)c(=O)n(C)c3=O)N=C3c4ccccc4C(=O)C32)c1 (configuration not stated) | 2.3% (inactive) |  |
| Cc1nn(-c2ccccc2)c(C)c1-c1ccccc1O | -5.22% (inactive) | -6.7 |
| C=C(CC)C(=O)c1ccc(OCC(=O)O)c(Cl)c1Cl | -3.73% (inactive) |  |
| O=C(O)COc1ccc2nsnc2c1Cl | -9.55% (inactive) |  |
| CCOCCCNCC(O)c1ccccc1 (configuration not stated) | 0% (inactive) |  |
| CC1(C)CC(=NO)CC(C)(C)N1 | 0% (inactive) |  |
| COc1ccc([N+](=O)[O-])cc1NS(=O)(=O)c1ccccc1 | 5.1% (inactive) |  |
| COc1cc(C(=O)Nc2ccc(S(=O)(=O)Nc3ncccn3)cc2)c([N+](=O)[O-])cc1OC | 0.74% (inactive) |  |
| Cc1cc(NS(=O)(=O)c2ccccc2)c([N+](=O)[O-])cc1C | 4.34% (inactive) |  |
| COc1ccc(S(=O)(=O)/N=C2/NC(=O)/C(=C\c3cc(OC)c(OC)cc3[N+](=O)[O-])S2)cc1 | 2.45% (inactive) |  |
| Cc1ccc(/C=N/NC(=O)C(C)Oc2cccc3ccccc23)o1 (configuration not stated) | -3.22% (inactive) |  |
| CCC1(C)NC(=O)N(CC(=O)N2CCC(Cc3ccccc3)CC2)C1=O (configuration not stated) | -9.76% (inactive) |  |

| SMILES | inhibition | inhibition [1] [%] |
| --- | --- | --- |
| C/C(CC(C)C)=N/Nc1ccc([N+](=O)[O-])cc1[N+](=O)[O-] | -3.83% (inactive) |  |
| CC(Cc1ccccc1)=NNc1ccc([N+](=O)[O-])cc1[N+](=O)[O-] | 10.5% (inactive) |  |
| CC(=O)NC(C)c1nc2ccccc2n1C(C)C (configuration not stated) | -3.46% (inactive) |  |
| CC(/C=C1\NC(=S)NC1=O)=C\c1ccccc1 | -7.18% (inactive) |  |
| COc1ccc(/C=C/C=C2\NC(=S)NC2=O)cc1 | -2.15% (inactive) |  |
| CCC(C)(C(=O)NC1CCCC1)N(C(=O)CNC(=O)c1ccccc1)c1c(C)n(C)n(-c2ccccc2)c1=O (configuration not stated) | 0% (inactive) |  |
| COc1ccc(CNC(=O)c2cc3ccccc3oc2=O)cc1 | -1.96% (inactive) |  |
| COc1ccc(CN(C)CC(=O)Nc2c(C)cccc2C)c(OC)c1 | 1.51% (inactive) |  |
| CCOc1cc(S(=O)(=O)Nc2cc(C)cc(C)c2)ccc1Cl | 0% (inactive) |  |
| COc1ccc(NS(=O)(=O)c2ccc(Cl)c(N)c2)cc1Br | -3.69% (inactive) |  |
| COc1ccccc1CCC(=O)N(C)CC(=O)Nc1ccc(F)cc1 | 1.3% (inactive) |  |
| O=C(NNc1cccc(Cl)c1)c1cccnc1Cl | -5.34% (inactive) |  |
| COc1ccc(/C=C(/C#N)C(=O)Nc2ccccc2C)cc1C(=O)O | 0% (inactive) |  |
| COc1cc(/C=C(\C#N)C(=O)Nc2cccc3ncccc23)cc(OC)c1OC | -57.5% (inactive) |  |
| O=C(CN1CCN(C(c2ccccc2)c2ccccc2)CC1)NC(=O)NCc1ccco1 | -1.64% (inactive) |  |
| O=C(/C(=N/N=C/c1ccc(O)c(O)c1)c1ccccc1)c1ccccc1 | 7.23% (inactive) |  |
| Oc1ccc(/C=N/N(c2ccccc2)c2ccccc2)c(O)c1O | 9.52% (inactive) |  |
| COc1cc(/C=N/N=C(/C(=O)c2ccccc2)c2ccccc2)cc(OC)c1O | 0% (inactive) |  |
| CCN(CC)c1ccc(/C=N/N=C(c2ccccc2)c2ccccc2)c(O)c1 | -35.6% (inactive) |  |
| CC(C)c1ccc(Nc2nc(N3CCOCC3)nc(N3CCOCC3)n2)cc1 | -4.95% (inactive) |  |
| COC(=O)C(C(=O)OC)N1C(=O)CCC1=O | -3.21% (inactive) |  |
| CC(=O)c1ccc(NC(=O)CCc2nnc3ccc(N4CCCC4)nn23)cc1 | 1.97% (inactive) |  |
